# Hits are enriched below; roughly 6.2% of the tested compounds scored in any of these assays.
# MARV entry inh – Marburg virus entry inhibition; Marburg virus pseudotyped entry inhibition, cell reporter; Potency, µM (doses to about 37.8 µM), inactives show at the top dose activity change, negative = inhibition, usual class: inhibitors; actives 1.8% (n = 300,000); calls by dose curve; tested in HEK293 cells; note: potency is the fitted concentration of half-maximal effect
# Lassa entry inh – blocks Lassa virus binding to or entry into cells; AID 540256; Potency, µM (top dose mostly 37.9 µM), for the others: top-dose activity change, negative = inhibition, most hits filed as inhibitors; Lassa virus pseudotype entry inhibition, cell reporter; actives 1.2% (n = 300,000); calls by dose curve; tested in HEK293 cells; note: potency is the fitted concentration of half-maximal effect; nearly all actives have a fitted effect of over 50% in size
# FMDV antiviral – foot and mouth disease virus antiviral activity; Potency, µM (titrated, usually from 57.9 µM), for the others: top-dose activity change, negative = inhibition, actives largely listed as inhibitors; actives 1.2% (n = 410,000); FMDV antiviral cell-based qHTS; calls by dose curve; tested in HEK293T cells; note: read-out not given here; potency is the fitted concentration of half-maximal effect; nearly all actives have a fitted effect of over 45% in size
# HCMV inh – inhibitors of human cytomegalovirus. HFF cells, HCMV-luciferase reporter, 72 h; stronger effect = lower value. activity change, negative = inhibition, % at 57.5 µM. actives 4.5% (n = 410,000). AID 1259415; in the data active = activity change below about -60%; inconclusive = no clear call, values can overlap the other calls; inactive = above about -39%
#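 Cell-based, HFFs, 1000 cells/well, 16 h 37C; cpds in DMSO + HCMV-luc, MOI 1 PFU/cell; 72 h 37C; OneGlo luminescence after 5 min RT; norm. to buffer vs Salinomycin 10uM.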
# An asterisk follows results filed as active; ? = inconclusive; · = no result given; [ ] = another dose, or the depositor's remark. % is set by controls: 0 for no effect and ±100 for the full control effect.
SMILES,MARV entry inh,Lassa entry inh,FMDV antiviral,HCMV inh
O=C(Nc1cc(S(=O)(=O)Nc2ccccc2Cl)ccc1O)c1cc2c(s1)CCCC2,·,·,33%,-35
CC(C)Oc1ccc(C(=O)NC2CCN(Cc3ccccc3)CC2)cc1,?,-2%[46.1 µM],?,?
C=CC[n+]1c(-c2ccc(Cl)cc2Cl)csc1Nc1ccc(NC(C)=O)cc1,3.2µM*,2.8µM*,-29%,-94*
Cc1cccc(C(=O)NC(NCc2ccco2)C(Cl)(Cl)Cl)c1 (configuration not stated),-2%,-3%,-20%,-2
CC(C)(C)NC(=O)CSc1nc2ccc(Nc3nc(N4CCOCC4)nc(N4CCOCC4)n3)cc2s1,·,·,?,-66*
Cc1ccc(N(C[C@@H](O)CN(C)C)S(=O)(=O)c2ccccc2)cc1,1%,·,·,·
COc1cc(CN2CCC3(CCC(CNC(=O)c4ccco4)O3)CC2)ccc1O (configuration not stated),·,·,-11%,·
COc1ccc(CN2CCCC(CO)(Cc3ccc(F)cc3F)C2)cc1 (configuration not stated),10µM*,-42%[46.1 µM],-4%,-4
CCc1cc(C(=O)NCCN2Cc3ccccc3OC(c3ccsc3)C2)n(C)n1 (configuration not stated),·,·,-20%,·
COc1ccccc1C(=O)NC(=O)CSc1nncn1C,1%,20%,-15%,-11
Cc1[nH]nc2c1C(C1CC=CCC1)C(C#N)=C(N)O2 (configuration not stated),-25%[46.1 µM],-13%,25µM*,-3
CC(=O)Oc1cc2c(c(C)c1OC(C)=O)CC=C1[C@]3(C)CC[C@]4(C)CC[C@@](C)(C(=O)O)CC4[C@]3(C)CC[C@]12C (some centres not stated),·,·,35µM*,·
CC(=O)c1ccc(Nc2cc(C)nc3c(C)cc(C)cc23)cc1,4.1µM*,?,-8%,?
COc1ccc(NC(=O)C2=C(C)Nc3c(C(=O)Nc4ccc(C)cc4)cnn3C2c2cccc(Cl)c2)cc1 (configuration not stated),·,-16%[46.1 µM],-9%,-2
CCOc1ccc(NC(c2ccc(Cl)cc2)c2nnc(-c3cccc(F)c3)o2)cc1 (configuration not stated),?,7%[46.1 µM],-7%,8
Cc1ccc(-c2nc(CN3C(=O)CN=C(c4ccccc4)c4cc(Cl)ccc43)c(C)o2)cc1,5%[46.1 µM],7%[46.1 µM],-22%,-5
COc1cc(/C=C2/SC(=O)N(CC(=O)N3CCCC3)C2=O)ccc1Oc1ccc([N+](=O)[O-])cn1,-4%,4%,32µM*,?
Cc1sc2ncnc(N3CCC(C(=O)Nc4nc(-c5cccs5)cs4)CC3)c2c1C,2.2µM*,4%,-18%,16
CC1(C)O[C@H]2CC(=O)OC[C@]23[C@H]2CC[C@@]4(C)[C@H](c5ccoc5)OC(=O)[C@H]5O[C@]54[C@]2(C)C(=O)C[C@@H]13,·,·,-9%,·
Cc1ccc(S(=O)(=O)N/N=C\c2cc([N+](=O)[O-])ccc2Cl)cc1,?,?,·,-90*
COc1ccc(O[C@H]2C=C[C@@H](c3ccccc3)O[C@H]2COC(=O)CCC(C)=NO[C@H](C)c2cn([C@H](CO)Cc3ccccc3)nn2)cc1,-9%[14.2 µM],?,·,·
COc1cccc(/C=C2\SC(=S)N(CCCC(=O)N3CCCC3)C2=O)c1,?,-24%[46.1 µM],-6%,-112*
COc1ccc(Cl)cc1NC(=O)CSc1nnc2[nH]c(=O)cc(-c3ccccc3)n12,·,1%[46.1 µM],11%,9
C[C@H](CO)NS(=O)(=O)c1cc(Cl)ccc1F,·,5%[46.1 µM],·,·
O=C(Nc1ccc(C(F)(F)F)cc1)C1(c2cccs2)CCOCC1,·,-22%[46.1 µM],0%,-12
SMILES,MARV entry inh,Lassa entry inh,FMDV antiviral,HCMV inh
COc1ccc2c(c1)c([C@@H]1[C@H](C)[C@H]3CCCC[C@H]3CN1S(=O)(=O)c1ccc(C)cc1)cn2C,·,·,-4%,-6
CCOC(=O)CNC(=O)C(Cc1ccccc1)NC(=O)OCc1ccccc1 (configuration not stated),·,·,-22%,-3
C=CCN=C1NN=C(c2ccc3c(c2)OCCO3)CS1,0.92µM*,0.46µM*,8.9µM*,-33
C/C(=N\NC(=O)c1ccc(NS(=O)(=O)c2cccs2)cc1)c1ccc(Cl)cc1,-2%,3%,-14%,22
CCOc1ccc(Br)cc1CNc1ccc2c(c1)OCCO2,?,-8%,-19%,-65*
ON=C1c2ccccc2-c2ccc(Br)cc21,27%,7%,7%,-63*
CC(C)c1cc(C(=O)N2CCCC(CCC(=O)N3CCN(c4ccccn4)CC3)C2)no1 (configuration not stated),-20%[46.1 µM],6%,?,-62*
Cc1cc(C)n(-c2nc(Nc3ccccc3C(F)(F)F)nc(-n3nc(C)cc3C)n2)n1,10µM*,?,?,-98*
COc1ccc(CNC(=O)CCCc2nnc3n(CCC(C)C)c(=O)c4sccc4n23)cc1,·,-21%[46.1 µM],-15%,-39
Cn1nc([N+](=O)[O-])c(C(C#N)c2nc3ccccc3n2C)c(Cl)c1=O (configuration not stated),0%,2%,-9%,-76*
CCC(C)NC(=O)c1ccc2nc(CCc3ccccc3)oc2c1 (configuration not stated),·,?,12%,22
CCOc1cc(/C=C2\SC(=N)N(c3nccs3)C2=O)ccc1OCCN1CCOCC1,?,?,?,-70*
CC(=O)c1ccc(N2CCN(C(=O)Nc3ccc(C(C)C)cc3)CC2)cc1,3.2µM*,?,14µM*,-82*
O=C(OCc1cc(=O)n2nc(C3CC3)sc2n1)c1ccc(NC(=O)c2ccccc2F)cc1,·,-2%[46.1 µM],-27%,-19
COCCNc1nc(-c2cc(-c3ccccc3)on2)cc(C(C)C)n1,·,·,-16%,-63*
CN(C(=O)C1CCN(S(=O)(=O)c2cccs2)CC1)C1CCCCC1,10%,-12%,·,-27
COc1cc(-c2nc3cc(C)ccn3c2NC2CCCCC2)ccc1-c1ccc(C(C)=O)cc1,·,·,?,-94*
CCN(CC)S(=O)(=O)c1cccc(C(=O)N[C@H](C(=O)NCc2ccc(Cl)cc2)C(C)C)c1,10µM*,13µM*,?,-17
c1ccc(-c2ccc(CNC3CC3)cc2)cc1,13%[46.1 µM],?,1%,-80*
CS/C(=C\[N+](=O)[O-])Nc1ccc(OC(F)(F)F)cc1,·,·,-23%,-61*
COc1c(N2C[C@@H]3CCCN[C@@H]3C2)c(F)cc2c(=O)c(C(=O)O)cn(C3CC3)c12,·,·,-13%,-14
COc1cccc(/C=N/Nc2snc(SC)c2C#N)c1,?,5.6µM*,-10%,6
O=S(=O)(NC1=NCCC1)c1cccc(NS(=O)(=O)c2ccc(OC(F)(F)F)cc2)c1,-2%,-5%,46%,-28
COc1ccc(NC(=O)C(NC(=O)Cc2cccs2)c2ccc(C)cc2)cc1 (configuration not stated),16%,-6%,7%,-2
CCOC(=O)/C(=C\c1ccccc1)C(=O)CCN1CCOCC1,12%,-4%[46.1 µM],18µM*,24
COc1ccc(NC(=O)N(Cc2cc3cc(C)ccc3[nH]c2=O)CC2CCCO2)cc1 (configuration not stated),·,·,-21%,6
CN(C)CCNc1ncnc2c1sc1nc(-c3ccccc3)c3c(c12)CCCC3,10µM*,?,?,-68*
N=c1ccn(Cc2cccc(Cl)c2)cc1,?,?,?,-71*
COc1ccccc1-c1ccnc(-n2ncc(C(=O)NCC3(N4CCOCC4)CCCC3)c2C)n1,·,·,-3%,·
O=[N+]([O-])c1cc(-n2cnnn2)ccc1N1CCC(Cc2ccccc2)CC1,?,-26%,?,-103*
